PubChem BioAssay AID743402 (Broad Institute, 2014)
The whole screen tested about 1,200 compounds, of which about 140 (12%) were called active.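 Rule for the calls: active = fitted curve falls past -35% activity change at a dose under twice the top valid dose, in every replicate test; inconclusive = replicate tests disagree on the call; inactive = the rest, including activity in the opposite direction.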 These entries were drawn from the full list.

Assay: CFTR-F508del correctors, dose response, FRT cells, YFP quenching, cherry-pick (AID 743402);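 note: compounds act as correctors raising surface CFTR-F508del before acute activation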
Details: FRT CFTR-F508del YFP iodide quenching, 24 h, channel opened with forskolin and a potentiator; series mostly up to 26 µM; activity change, negative = more quenching (active): at the top concentration

Activity change, negative = more quenching (active), inactive:
OC[C@@H]1CN(Cc2ccc(-c3ccccc3)cc2)C[C@H](n2cnc3c(NC4CC4)ncnc32)O1 6.46%
COc1ccccc1NC(=O)CSc1ccc(-c2ccccn2)nn1 -3.33%
COc1ccccc1N=C1SC(C(=O)Nc2cccc(Cl)c2Cl)C(N)=C1C(N)=O (centres undefined) 9.13%
CC(C)C[C@H]1CN([C@@H](Cc2ccc(O)cc2)CN2CCC[C@H]2CN2C(=O)C(=O)NC[C@@H]2Cc2ccccc2)C(=O)C(=O)N1CC1CCCCC1 33.5%
CCC(=O)N1CC2(CCN(Cc3ccc(Cl)cc3)CC2)c2c(n(C)c3cc(OC)ccc23)[C@H]1CO -6.91%
COC(=O)C1=CN(c2ccc(OC)cc2OC)C(N)=C(C#N)C1c1ccccc1F (centres undefined) 6.46%
CCCC(=O)NC(c1ccc(Cl)cc1)c1ccc2cccnc2c1O (centres undefined) 3.12%
Cc1cccc(NC(=S)N/N=C/c2cccc(O)c2)c1C 0%
Cc1cnc(NC(=O)c2ccc3c(c2)OCCO3)s1 -20%
Cc1cc(Br)cc(/C=N/NC(=O)c2ccc3c(c2)OCO3)c1O 13.3%
O=C(Cc1ccc(Br)cc1)NCc1ccccc1 -3.12%
Cc1nc(N)[nH]c(=O)c1CCCNS(=O)(=O)c1ccc([N+](=O)[O-])cc1 11.5%
CC(C)CN(CCCNC(=O)CN1C(=O)CSc2ccc(S(=O)(=O)N3CCOCC3)cc21)CC(C)C 6.25%
CCN(CC)C(=O)c1oc2ccc(S(=O)(=O)N3CC(C)CC(C)C3)cc2c1C (centres undefined) 17.5%
O=C(N=Nc1c(O)[nH]c2ccc(Br)cc12)c1ccccc1-n1cccc1 -13.3%
Cn1cccc1/C=C1\SC(=Nc2cccc(O)c2)NC1=O 8.28%
Cc1ccc(C2NC(=O)c3ccccc3N2)c(C)c1 (centres undefined) 3.33%
Cn1cc(C(=O)N/N=C/c2ccc3c(c2)OCO3)c2ccccc21 -10%
COc1cc(OC)c2c(-c3cccc(-c4cccc(N)c4)c3)cc(=O)oc2c1 -3.33%
CC(C)Nc1ccc(Nc2ccnc3cc4ccccc4cc23)cc1 -20%
COc1ccc(-c2ccc3c(c2)[C@H]2[C@H](CCN2S(=O)(=O)c2ccc(OC)cc2)[C@H](CO)N3C)cc1 -31.2% [at 8 µM]
Cc1ccccc1S(=O)(=O)N1C[C@@H]2N[C@H](C1)C2c1ccc(-c2cccc(C#N)c2)cc1 (some centres undefined) 0%
COc1cccc(-c2ccc([C@H]3[C@@H](CO)N(C(=O)c4ccccn4)[C@H]3C#N)cc2)c1 19.3%
Cc1cccc(S(=O)(=O)N2C[C@H]3[C@@H](c4ccccc42)[C@H](CO)N3CC2CCCC2)c1 6.46%
CCCNC(=O)N1CC2(CN(S(=O)(=O)c3cccc(OC)c3)C2)c2c(n(C)c3cc(OC)ccc23)[C@H]1CO 12.3%
CN1c2ccc(-c3ccc(F)cc3)cc2[C@H]2[C@H](CCN2S(=O)(=O)c2cccc(F)c2)[C@@H]1CO -28.6% [at 9 µM]
Cc1ccc(C)c(C2NC(=O)c3ccccc3N2)c1 (centres undefined) -3.85%
COC(=O)CSC1=C(C#N)C(c2ccc(C)o2)CC(=O)N1 (centres undefined) -3.33%
COc1ccccc1CNC(=O)Nc1nc(C(N)Cc2ccc(Cl)cc2)cs1 (centres undefined) -13.3%
CN(C)CCCN(C(=O)c1ccco1)c1nc(-c2ccc(Cl)cc2)cs1 -3.85%
O=C(CCc1ccccc1)NCC(c1ccco1)N1CCc2ccccc21 (centres undefined) -6.46%
CCOC(=O)c1oc2ccc(S(=O)(=O)n3nc(-c4ccccc4)cc3N)cc2c1C 5.42%
Cc1ccc(C(=O)N/N=C/c2cc(Br)ccc2O)cn1 16%
Cc1ccc(-c2ccc3c(c2)O[C@H](CN(C)Cc2ccccn2)[C@@H](C)CN([C@@H](C)CO)S3(=O)=O)cc1 3.57%
O=[N+]([O-])c1ccc(N=Nc2c(Cl)cc(O)cc2Cl)cc1 18.8%
COc1ccc(OC)c2[nH]c(C(=O)N/N=C/c3ccccc3O)cc12 3.12%
Cc1ccc(-c2ccc3c(c2)O[C@@H](CN(C)Cc2ccccn2)[C@H](C)CN([C@H](C)CO)S3(=O)=O)cc1 -7.14%
Cn1c(C(=O)c2ccccc2[N+](=O)[O-])nc2ccccc21 -22.1%
Cc1cccc(N2CCN(S(=O)(=O)c3cc(-c4cc(C)no4)ccc3C)CC2C)c1 (centres undefined) -1.61%
C[C@@H]1CN([C@H](C)CO)S(=O)(=O)c2ccc(-c3ccccc3)cc2O[C@H]1CN(C)Cc1ccccn1 8.74%
COc1ccc(-c2ccc3c(c2)[C@H]2[C@H](CCN2S(=O)(=O)c2ccc(OC)cc2)[C@@H](CO)N3)cc1 -10.7% [at 23.5 µM]
O=C(C[C@@H]1CC[C@H]2[C@@H](COC[C@H](O)CN2Cc2ccc3c(c2)OCO3)O1)Nc1ccc(-c2ccccc2)cc1 21.4% [at 2.85 µM]
COc1cc2c(-c3ccccc3)c(C)oc2cc1/C=N/NC(N)=S -6.67%
Cc1ccc(/C=N/NC(=O)c2c(-c3ccccc3)noc2C)c(O)c1 12.9%
CO/N=C\CC(=O)Nc1ccc(Cl)cc1Cl -3.12%
CCOc1cc(/C=N/NC(=O)N/N=C/c2ccc(O)c(OCC)c2)ccc1O -6.46%
COc1ccc(C2c3ccc4ccccc4c3Oc3ncn(CCCO)c(=N)c32)cc1OC (centres undefined) -6.46%
CCOC(=O)c1c(NC(=O)C(=O)N/N=C/c2ccccc2O)sc2c1CCCCC2 0.208%
O=c1c2ccccc2oc2cc(-c3ccc4[nH]ccc4c3)ccc12 -16.7%
O=C(NCCOc1ccccc1F)c1cc([N+](=O)[O-])ccc1N1CCOCC1 23.3%
CCOc1ccc(C(=O)COC(=O)Cc2n[nH]c(=O)c3ccccc23)cc1 0%
CCN1C(=O)c2cccc3c(S(=O)(=O)N(C(C)=O)c4ccc(OC(C)=O)cc4)ccc1c23 4.17%
O=C1c2cccc3c(O)ccc(c23)C(=O)N1c1ccc(Cl)cc1 -29%
C/C(=N\Nc1ncnc2sc(C)c(C)c12)c1ccccn1 -20%
Cn1cccc1/C=C1\SC(=Nc2ccccc2)NC1=O -16.7%
CCc1cc(-c2nnn(CCC3COCCO3)c2CC)ccc1-c1cn(Cc2ccc3ccccc3c2)nn1 (centres undefined) 6.67%
COc1cc(NC(=O)c2csc(N)n2)cc(C(=O)Nc2cccc(C(F)(F)F)c2)c1 12.5%
O=C(C1CCCCC1)N1CC(=O)N2[C@@H](CO)[C@H](c3ccc(C#Cc4cccc(F)c4)cc3)[C@@H]2C1 -14.3%
CC1=Nc2cc(C(=O)NCC3CCCO3)ccc2Sc2ccc(C)cc21 (centres undefined) 6.46%
COc1ccccc1NC(=S)N(Cc1ccco1)Cc1cc2cc(C)cc(C)c2[nH]c1=O -13.3%
CC(=O)O[C@H]1C(=O)[C@]2(C)[C@H]([C@H](OC(=O)c3ccccc3)[C@]3(O)C[C@H](OC(=O)[C@H](O)[C@@H](NC(=O)c4ccccc4)c4ccccc4)C(C)=C1C3(C)C)[C@]1(OC(C)=O)CO[C@@H]1C[C@@H]2O 12.7%
COc1cc2c(cc1OC)C(C)N(C(=O)Nc1cc(C)cc(C)c1)CC2 (centres undefined) 0%
C=CCN1c2ccccc2[C@]23C[C@@H](C(=O)OC)N(C(=O)c4cccs4)C2=NC(C(=O)OC)=C(C(=O)OC)[C@H]13 6.67%
C[C@H]1CN([C@@H](C)CO)C(=O)Cc2cc(NC(=O)Nc3ccc(C(F)(F)F)cc3)ccc2O[C@H]1CN(C)S(=O)(=O)c1ccccc1 7.14%
O=C(N/N=C\c1c(O)ccc2ccccc12)c1cncc(Br)c1 -33.3%
C[C@H]1CN([C@@H](C)CO)S(=O)(=O)c2ccc(C#Cc3ccc(F)cc3)cc2O[C@H]1CN(C)C(=O)NC1CCCC1 10.7%
COc1ccc(OC)c(Nc2cc(C)nc3ccc(C)cc23)c1 -17.9%
C[C@H]1CN([C@@H](C)CO)S(=O)(=O)c2ccc(-c3ccc(C#N)cc3)cc2O[C@@H]1CN(C)Cc1ccccn1 -1.72%
Oc1ccc2ccccc2c1C=NNc1ccccn1 -13.3%
Cc1cccc(Nc2nc(N)nc(-c3oc4ccccc4c3C)n2)c1 3.33%
CCOC(=O)c1ccc(Nc2sc(C(=O)c3cccc([N+](=O)[O-])c3)c(N)c2C#N)cc1 -6.25%
CCc1ccc(-c2nc(C(N)=O)c3[nH]c(=O)n(-c4ccccc4OC)c3n2)cc1 -12.9%
Nc1sc(-c2ccccc2)cc1-c1n[nH]c(=S)n1C1CCCCC1 0%
Cc1ccc(C)c(CSc2nc3[nH]ncc3c(=O)[nH]2)c1 5.42%
